The list is not random: actives were taken first. Their share in the collection is about 6.6%.
Mtb FBA inh = Mtb FBA enzyme inhibitors, primary screen, biochemical, fluorescence, strain H37Rv | inhibition, % at 1 µM | purified M. tuberculosis FBA, fluorescence read-out | Fructose-bisphosphate aldolase (Mycobacterium tuberculosis (strain ATCC 25618 / H37Rv)), … | AID 588726, 2011 | hit rate 2.3% among 360,000; in the data active = inhibition above about 27%;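 note: 0% = vehicle and 100% = reference inhibitor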
Target sequence (P9WQA3 whole entry, looked up): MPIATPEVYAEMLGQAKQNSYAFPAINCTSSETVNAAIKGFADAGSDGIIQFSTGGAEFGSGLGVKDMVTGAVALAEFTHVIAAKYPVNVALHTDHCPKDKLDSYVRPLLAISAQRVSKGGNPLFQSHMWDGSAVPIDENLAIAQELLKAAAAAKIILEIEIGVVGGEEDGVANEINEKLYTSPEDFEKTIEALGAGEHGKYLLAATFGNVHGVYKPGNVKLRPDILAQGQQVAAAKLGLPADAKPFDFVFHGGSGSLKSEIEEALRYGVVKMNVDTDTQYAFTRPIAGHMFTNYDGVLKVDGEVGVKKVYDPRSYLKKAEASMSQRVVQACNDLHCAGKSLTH
BoNT-F LC inh = BoNT/F light chain protease inhibitors, primary screen, biochemical, flow cytometry, MLPCN library | Botulinum neurotoxin type F light chain protease (Clostridium botulinum) | Multiplex microsphere protease cleavage assay | inhibition, % at 10 µM | hit rate 0.22% among 360,000 | AID 588497, 2011; in the data active = inhibition above about 35%, passing the limit was not always enough; inconclusive = no clear call, values can overlap the other calls; note: plate controls were buffer without enzyme for full effect and enzyme alone for no effect
BoNT-A LC inh2 = BoNT/A light chain protease inhibitors, primary screen, biochemical, flow cytometry, MLPCN library | inhibition, % at 10 µM | Botulinum neurotoxin type A light chain protease (Clostridium botulinum A str. ATCC 3502) | AID 588499, 2011 | hit rate 0.17% among 360,000 | multiplex microsphere protease substrate cleavage; note: plate controls were buffer without enzyme for full effect and enzyme alone for no effect
Autofluor counter = counter-screen for toxin protease inhibitors: compound fluorescence; compound autofluorescence counterscreen, microsphere flow cytometry; hits give high values; fluorescence intensity (concentration not given with the values); hit rate 3.1% among 360,000; in the data active = fluorescence intensity above about 16000; inconclusive = no clear call, values can overlap the other calls
Anthrax LF inh2 = Bacillus anthracis LF protease inhibitors, primary screen, biochemical, multiplex microsphere, MLPCN library. inhibition, % at 10 µM. Lethal factor (Bacillus anthracis), P15917. multiplex microsphere protease cleavage assay. hit rate 0.12% among 360,000; note: plate controls were buffer without enzyme for full effect and enzyme alone for no effect
GDH-TPI counter = GDH-TPI coupling enzyme inhibitors, primary screen, artefact control for M. tuberculosis FBA inhibitor project, biochemical, absorbance, full deck; GDH-TPI coupled enzyme counterscreen, NADH absorbance; inhibition, % at 4.8 µM; hit rate 1.2% among 360,000; AID 588335, 2011; in the data active = inhibition above about 30%;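 note: 0% = DMSO wells and 100% = wells lacking the enzyme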
* marks the source's active call; other numbers are inactive results; u = inconclusive; x = no result shown; + = active, no number. Cut-off read from the data, not from the text of the source, unless noted: active = inhibition above about 30%; inconclusive = no clear call, values can overlap the other calls; inactive = below that.

SMILES | Mtb FBA inh | BoNT-F LC inh | BoNT-A LC inh2 | Autofluor counter | Anthrax LF inh2 | GDH-TPI counter
CCOC(=O)CSc1nc2ccccc2c(=O)n1CC1COc2ccccc2O1 (stereo unspecified) | -1.2 | -5.1 | -3.0 | 22016* | -4.6 | -9.5
Cn1cccc1/C=C1\SC(=S)N(NC(=O)c2ccccc2O)C1=O | -39.2 | -16.2 | 0.3 | 4980 | 7.2 | 32.9*
Cc1ccccc1NS(=O)(=O)c1cc(C(=O)N2CCCC2)ccc1C | -0.1 | x | x | x | x | 13.4
Cc1sc2nc(SCC(=O)c3cccs3)n(Cc3ccco3)c(=O)c2c1C | -0.2 | -0.9 | -0.2 | 22489* | 0.4 | 7.6
C/C(CC(=O)Nc1ccc2c(c1)OCO2)=N\NC(=O)c1ccc(N)cc1 | -1.8 | 1.6 | 0.3 | 5110 | -3.6 | 19.2
Clc1ccc2c(c1)Nc1ccccc1CC2 | 4.0 | -9.6 | -1.1 | 3124 | -12.6 | 1.5
Cc1cc(C)n2c(SCC(=O)NC3CCCCC3)nnc2n1 | 1.3 | -1.5 | -0.7 | 4113 | -4.1 | -2.6
COCCn1c(-c2ccc(OC)cc2)nc2oc3cc(OC)ccc3c(=O)c2c1=O | 10.2 | -4.6 | -2.8 | 20954* | -2.7 | 19.2
O=C(CCc1nc(-c2ccccc2Cl)no1)NCC1CCCO1 (stereo unspecified) | -2.3 | -11.9 | -0.6 | 4108 | -4.9 | -3.7
CC(C)C(=O)Nc1ccnc(-c2cccnc2)n1 | 3.8 | 0.8 | 0.5 | 22732* | -0.1 | -3.7
CC(=O)OC[C@H]1O[C@@H](Oc2cc3ccc(=O)oc3cc2OC(C)=O)[C@H](OC(C)=O)[C@@H](OC(C)=O)[C@@H]1OC(C)=O | + | -0.6 | -0.1 | 3915 | 1.0 | 11.5
Cc1ccc(-c2csc3ncnc(Sc4nnc(CN5CCCCCC5=O)o4)c23)cc1 | 1.7 | -0.8 | 0.0 | 16668* | -3.6 | 15.8
Cc1ccc(C)c(S(=O)(=O)N2CCN(CC(=O)Nc3ccc4c(c3)OCCO4)CC2)c1 | 0.4 | -2.5 | -1.4 | 24103* | 3.3 | -8.9
CCOc1cc(/C=N/Nc2nn3cnnc3c3ccccc23)ccc1O | -0.8 | -3.3 | -0.6 | 4482 | 0.3 | 32.1*
CC(C)C(=O)N1CCN(c2ccc([N+](=O)[O-])c(NC(C)c3ccccc3)c2)CC1 (stereo unspecified) | -15.8 | -16.3 | -1.4 | 8098 | -7.8 | 4.7
CCN(CC)c1ccc(C(=O)OCC(=O)NCC2CCCO2)cc1 (stereo unspecified) | -0.3 | 3.0 | 0.2 | 8618 | -0.2 | 31.8*
O=C(O)CN(C1CCCCC1)S(=O)(=O)c1ccc(F)cc1 | 0.8 | -5.2 | -2.6 | 4152 | -6.6 | 0.0
Cc1ccc(S(=O)(=O)N(CC(=O)NCc2ccco2)Cc2ccccc2F)cc1 | 1.9 | -7.7 | 0.1 | 2530 | -5.8 | -2.3
NC(=O)c1nsc(C(=O)N(c2ccc(F)cc2)C(C(=O)NCC2CCCO2)c2ccc3ncccc3c2)c1N (stereo unspecified) | 22.4 | -6.0 | -2.7 | 3490 | -2.7 | 3.5
CCCCOC(=O)n1c(SCC(=O)N(C)C)nc2ccccc21 | 8.2 | 6.3 | 6.2 | 20862* | 3.3 | -6.2
CC(C)CC(=O)Nc1nnc(SCC(=O)Nc2nccs2)s1 | 0.4 | 6.1 | 0.5 | 5384 | -3.4 | 4.1
CCOc1ccc(NC(=O)CN(C)C(=O)CCCc2nc3ccccc3c(=O)[nH]2)cc1OCC | -1.9 | -9.0 | -0.1 | 6299 | -2.2 | 0.3
O=C(CC1CC2CCC1C2)N1CCN(S(=O)(=O)c2ccc(C(F)(F)F)cc2)CC1 (stereo unspecified) | -0.5 | -3.5 | -0.2 | 3809 | -5.7 | 0.9
Cc1cc(Nc2ccccc2)nc(-c2ccccc2O)n1 | -2.2 | -11.4 | -0.7 | 4866 | 1.9 | 14.2
C/C(Cc1ccccc1)=N\NC(=O)CNC(=O)c1cccc(Cl)c1 | 0.6 | u | -5.6 | 3200 | 6.9 | 15.7
SMILES | Mtb FBA inh | BoNT-F LC inh | BoNT-A LC inh2 | Autofluor counter | Anthrax LF inh2 | GDH-TPI counter
O=C(COc1ccccc1)Nc1cccc(-c2nn[nH]n2)c1 | -0.3 | -0.8 | 0.2 | 6200 | 4.5 | 2.8
O=C(Nc1ccn(Cc2c(F)c(F)cc(F)c2F)n1)c1cccc(Cn2cc([N+](=O)[O-])cn2)c1 | 4.0 | -1.0 | -1.6 | 23743* | -2.5 | -1.9
C/C(=N\S(=O)(=O)c1ccc(C)cc1)N1CCN(S(=O)(=O)c2ccccc2)C1C(C)C (stereo unspecified) | 3.8 | 1.9 | 1.0 | 22111* | 3.4 | 5.6
O=C(CN(Cc1cccs1)C(=O)CNS(=O)(=O)c1ccc(Cl)cc1)NCc1ccco1 | 0.4 | 1.4 | u | 21887* | -1.6 | 16.0
Cc1nc(-c2ccc(NC(=O)c3ccco3)cc2)cs1 | -3.4 | -11.0 | -2.7 | 3660 | 3.3 | -7.9
O=c1c2ccccc2nc(-c2ccccc2)n1Cc1ccc(Cl)cc1 | -3.8 | -12.7 | -1.2 | 6228 | -9.4 | 11.4
C/C(=N\OC(=O)c1ccc(Br)cc1)c1ccccn1 | 8.8 | 0.7 | -0.4 | 2396 | -0.5 | 31.0*
COc1ccc(OC)c(C(C)NC(=O)c2ccc(Br)cc2)c1 (stereo unspecified) | -1.3 | 1.9 | 1.4 | 9972 | 3.0 | -2.2
COc1ccc(C2OC(=O)CC2C(=O)NC2CCCCCC2)cc1OC (stereo unspecified) | -4.7 | -6.6 | -5.7 | 22084* | -1.7 | -2.8
CCC(C)(C(=O)NC1CCCCC1)N(CC1CCCO1)C(=O)CNC(=O)c1ccccc1 (stereo unspecified) | 0.5 | 2.7 | -0.3 | 4357 | -0.4 | 3.7
CCOC(=O)C1=C(Cc2ccc(F)cc2)C(=O)c2ccccc2C1=O | -1.4 | -14.5 | 4.8 | 23756* | -14.2 | 2.1
CCOC(=O)C1CCN(S(=O)(=O)c2cccc(-c3cn4cccnc4n3)c2)CC1 | + | -5.3 | -0.6 | 3007 | 0.1 | 8.1
CN1CCN(/C=N/C2=C(C#N)C(c3ccccc3)C3=C(CC(C)(C)CC3=O)O2)CC1 (stereo unspecified) | 0.0 | -4.3 | -1.4 | 22390* | -2.4 | 15.8
O=C1N(c2ccc(Cl)c(Cl)c2)CN(Cc2ccccc2)CN1n1cnnc1 | 0.1 | -7.8 | -2.6 | 17448* | 1.7 | 11.7
Cn1cc(S(=O)(=O)Nc2ccc(F)c(Cl)c2)c(=O)n(C)c1=O | 0.9 | 6.3 | -0.1 | 6570 | -1.7 | -2.7
O=C(Oc1cc2oc(=O)cc(-c3ccccc3)c2cc1Cl)C1CCCCC1 | 31.6* | -22.2 | 0.5 | 4830 | -3.0 | 16.0
CCOc1c(C(=O)CC)cc2c(C)cc(=O)oc2c1C | -1.5 | -1.4 | 0.5 | 16306* | -3.9 | 17.0
O=C(N/N=C/c1cn(Cc2ccccc2)c2ccccc12)c1ccncc1 | -2.7 | -1.4 | 0.7 | 4123 | -0.4 | 23.7
COc1ccc(OC)c(NC(=O)Cc2coc3ccc(C)cc23)c1 | -2.1 | -17.2 | -1.0 | 9700 | -2.5 | 0.9
Nc1cc(Cl)ccc1CN1C(=O)c2ccccc2C1=O | 16.1 | 4.5 | -0.4 | 6027 | 3.6 | x
CC(Oc1ccc2c3c(c(=O)oc2c1)CCC3)C(=O)N[C@@H](Cc1ccccc1)C(=O)O (stereo partly specified) | 22.7 | 1.8 | -0.7 | 5692 | -8.5 | 11.8
